The other results are listed elsewhere or left out. Active and inactive are the calls of the source.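 How the source made its calls, unless noted: active means mean inhibition above about 50% in the one-dose retest (limit read from the data); inactive means the rest.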
How the values were obtained:
[1] = target: Sentrin-specific protease 8 (Homo sapiens) (UniProt Q96LD8); test: human SENP8 peptidase blockers, hit retest – biochemical, luminescence, single concentration, confirmation (AID 488912;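 active means mean inhibition across replicates above about 50%, limit read from the data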); settings: Recombinant SENP8, Z-RLRGG-aminoluciferin luminescence, 60 min; at 12.5 µM; hits give high values
Sentrin-specific protease 8 (Homo sapiens), sequence (Q96LD8 whole entry, looked up, the tested form may be a part): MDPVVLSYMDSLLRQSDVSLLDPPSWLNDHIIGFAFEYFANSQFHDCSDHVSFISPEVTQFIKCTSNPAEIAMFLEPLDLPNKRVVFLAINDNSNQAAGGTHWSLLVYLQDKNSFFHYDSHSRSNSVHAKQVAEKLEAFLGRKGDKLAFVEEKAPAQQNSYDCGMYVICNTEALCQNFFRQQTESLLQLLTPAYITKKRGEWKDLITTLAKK

[2] = target: Sentrin-specific protease 6 (Homo sapiens) (UniProt Q9GZR1); test: inhibition of human SENP6 catalytic domain – biochemical, luminescence, single concentration, confirmation (AID 488915); settings: recombinant SENP6, Z-RLRGG-aminoluciferin luminescence; at 12.5 µM; hits give high values
Sentrin-specific protease 6 (Homo sapiens), sequence (Q9GZR1 628-1112 limits assumed): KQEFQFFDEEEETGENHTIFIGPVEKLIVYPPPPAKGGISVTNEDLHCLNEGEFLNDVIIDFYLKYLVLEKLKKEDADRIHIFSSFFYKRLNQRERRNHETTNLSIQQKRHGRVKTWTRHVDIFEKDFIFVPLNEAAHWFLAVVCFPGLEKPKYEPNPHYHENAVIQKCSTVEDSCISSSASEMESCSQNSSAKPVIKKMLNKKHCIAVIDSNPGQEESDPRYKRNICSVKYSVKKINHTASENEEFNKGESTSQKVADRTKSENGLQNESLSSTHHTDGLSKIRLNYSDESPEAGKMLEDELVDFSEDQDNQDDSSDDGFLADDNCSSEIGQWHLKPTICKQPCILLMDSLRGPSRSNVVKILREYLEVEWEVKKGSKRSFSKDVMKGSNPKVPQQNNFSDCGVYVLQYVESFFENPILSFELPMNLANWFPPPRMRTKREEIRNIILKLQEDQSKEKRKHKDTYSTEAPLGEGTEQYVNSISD

[3] = target: Sentrin-specific protease 7 (Homo sapiens) (UniProt Q9BQF6); test: human SENP7 peptidase blockers, hit retest – biochemical, luminescence, single concentration, confirmation (AID 488917); settings: recombinant SENP7, Z-RLRGG-aminoluciferin luminescence, 40 min; at 12.5 µM; hits give high values
Sentrin-specific protease 7 (Homo sapiens), sequence (Q9BQF6 706-1050 limits assumed): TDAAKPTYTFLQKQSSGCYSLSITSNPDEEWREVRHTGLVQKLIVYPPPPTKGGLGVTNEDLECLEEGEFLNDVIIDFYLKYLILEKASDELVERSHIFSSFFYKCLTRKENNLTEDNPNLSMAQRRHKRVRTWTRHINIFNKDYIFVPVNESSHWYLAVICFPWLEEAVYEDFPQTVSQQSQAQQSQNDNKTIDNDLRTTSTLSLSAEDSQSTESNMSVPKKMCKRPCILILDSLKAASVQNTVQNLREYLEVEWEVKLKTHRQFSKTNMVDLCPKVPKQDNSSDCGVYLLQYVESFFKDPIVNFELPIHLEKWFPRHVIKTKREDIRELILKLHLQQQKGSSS

[4] = target: Caspase-3 (Homo sapiens) (UniProt P42574); test: human caspase-3 activity blockade, out-of-family – biochemical, single concentration, selectivity assay for SENP inhibitor project, confirmation (AID 488918;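 active means mean inhibition above about 50%, limit read from the data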;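 further: plate controls were enzyme with DMSO for no effect and wells without caspase-3 for full effect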); settings: purified caspase-3, Z-DEVD-aminoluciferin luminescence, 60 min; at 12.5 µM; hits give high values
Caspase-3 (Homo sapiens), sequence (P42574 28-227 limits assumed): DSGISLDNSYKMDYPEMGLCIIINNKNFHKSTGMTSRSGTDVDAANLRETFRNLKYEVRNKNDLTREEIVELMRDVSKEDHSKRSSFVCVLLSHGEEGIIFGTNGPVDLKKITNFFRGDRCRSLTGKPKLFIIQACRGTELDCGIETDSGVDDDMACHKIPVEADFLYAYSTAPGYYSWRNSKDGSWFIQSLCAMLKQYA

[5] = Ultra-Glo luciferase signal interference – biochemical, single concentration, SENP8 reaction pre-completed, artefact control for SENP inhibitor project, confirmation (AID 488919;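 active means mean inhibition above about 50% when retested at one dose, limit read from the data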;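 further: plate controls were DMSO wells with completed reaction for no effect and substrate without enzyme for full effect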); settings: Pre-incubated SENP8/Z-RLRGG-aminoluciferin, luciferase luminescence interference; at 12.5 µM; hits give high values
[6] = apoptosome-driven caspase-3 activation blockers – biochemical, fluorescence, DEVD-Rh110, 20 µM, confirmation (AID 504614;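 active means mean inhibition of at least 40% at 20 µM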;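 further: plate controls were DMSO wells for no effect and DEVD-CHO caspase inhibitor control wells for full effect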); settings: reconstituted apoptosome, caspase-3 DEVD-Rh110 fluorescence; at 20 µM; hits give high values
[7] = detection-step artefacts after completed caspase reaction – biochemical, fluorescence, Rh110, 20 µM, artefact control for Apaf-1 inhibitor project, confirmation (AID 504615;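 active means signal rise of 40% or more at 20 µM, treated as a fluorescence artifact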); settings: quenched caspase reaction, at 20 µM, hits give high values

Compound | inhibition [1] | inhibition [2] | inhibition [3] | inhibition [4] | inhibition [5] | inhibition [6] | activation (fluorescence interference) [7]
C/C(=N\NC(=O)CNc1cccc2ccccc12)c1ccc(Br)s1 | -9.7% (inactive) | -9.8% (inactive) | -3.4% (inactive) | -2.4% (inactive) | -7.4% (inactive) | 13.9% (inactive) | 3.87% (inactive)
COCCn1nnnc1C(c1cc2ccc(OC)cc2[nH]c1=O)N1CCc2ccccc2C1 (stereo unspecified) | 12.6% (inactive) | 23% (inactive) | 2.5% (inactive) | 1% (inactive) | -2% (inactive) | – | –
CCCCSc1nnc(-c2ccc(C)cc2)o1 | 19.5% (inactive) | 60.5% (active) | 85.3% (active) | 55% (active) | 23.2% (inactive) | – | –
O=C(OCC(=O)N1CCN(c2ccccc2)CC1)c1ccc([N+](=O)[O-])s1 | 64.2% (active) | 80.9% (active) | 25.4% (inactive) | 8.3% (inactive) | -3.3% (inactive) | – | –
N#Cc1c(N2CCCCC2)nc(N)c2c(N)nc(SCC(=O)O)cc12 | 11.2% (inactive) | 72.6% (active) | 61.9% (active) | 0.8% (inactive) | -0.2% (inactive) | 31.3% (inactive) | 7.18% (inactive)
CCCc1cc(=O)oc2c(C)c(OCC(=O)Nc3ccccn3)ccc12 | 18.2% (inactive) | 14.4% (inactive) | 23.3% (inactive) | 39.2% (inactive) | 11.8% (inactive) | – | –
COc1cccc(OCC(O)CNC(=O)c2oc3c(C)c(C)ccc3c2C)c1 (stereo unspecified) | 5.2% (inactive) | -1.7% (inactive) | -2.1% (inactive) | -3.9% (inactive) | -0.9% (inactive) | – | –
CCOc1ccc2nc(C(=O)N3CCCC(C)C3)sc2c1 (stereo unspecified) | 59.3% (active) | 68.3% (active) | 86.3% (active) | 62.5% (active) | 66.4% (active) | – | –
c1csc(-c2nc(-c3ccncc3)no2)c1 | 19.7% (inactive) | 47.2% (inactive) | 83.4% (active) | 80.4% (active) | 42.1% (inactive) | – | –
O=C(N/N=C/c1cccnc1)c1cc2ccccc2cc1O | 25.3% (inactive) | 22.6% (inactive) | 72.3% (active) | 61.6% (active) | 53.8% (active) | – | –
Nc1ccc(-c2nnc(-c3ccccc3)o2)cc1 | 51.2% (active) | 51.4% (active) | 79.5% (active) | 65.7% (active) | 35.7% (inactive) | – | –
O=C(ON=C1CCN(S(=O)(=O)c2ccccc2)CC1)c1ccc(Cl)cc1 | 12.5% (inactive) | 15.5% (inactive) | 3.4% (inactive) | 17.7% (inactive) | -1.9% (inactive) | – | –
Oc1ccc(N=Cc2sc3ccccc3c2Cl)cc1 | -10.7% (inactive) | -2.2% (inactive) | 49.3% (inactive) | 1.9% (inactive) | 20.8% (inactive) | 14.4% (inactive) | 5.12% (inactive)
O=c1c2c(nc3n1CCCCC3)sc1c(O)cccc12 | 53.6% (active) | 49.2% (inactive) | 75.5% (active) | 59.4% (active) | 61.9% (active) | – | –
O=C(Nc1ccccc1)c1ccc2c(c1)OCO2 | 10.6% (inactive) | 74.3% (active) | 93.9% (active) | 88.9% (active) | 54.8% (active) | – | –
COc1ccccc1NC(=O)c1ccc(N2CC3CC(C2)c2cccc(=O)n2C3)c(NC(=O)c2cccnc2)c1 (stereo unspecified) | 8.2% (inactive) | 5.2% (inactive) | 12.1% (inactive) | 8.9% (inactive) | 3.7% (inactive) | – | –
COc1ccc2nc(Nc3nc4cc5c(cc4s3)OCCO5)sc2c1 | 20.4% (inactive) | 63% (active) | 71.6% (active) | 31.8% (inactive) | 24.3% (inactive) | – | –
O=C(Nc1cccc2ccccc12)c1onc2c1CCCC2 | -4.7% (inactive) | 75% (active) | 93.2% (active) | 78.6% (active) | 81.4% (active) | – | –
Cc1ccc(F)c(NC(=O)CCc2ccccc2)c1 | 36.4% (inactive) | 30.4% (inactive) | 68.6% (active) | 60.7% (active) | 44.8% (inactive) | – | –
Cc1ccc(-n2cc3ccc([N+](=O)[O-])cc3n2)cc1 | -5.1% (inactive) | 20.7% (inactive) | 61.5% (active) | 18.7% (inactive) | -2.9% (inactive) | – | –
O=C(c1cnn2ccccc12)N1CCc2ccccc21 | 36.7% (inactive) | 39.6% (inactive) | 78.5% (active) | 74% (active) | 61.4% (active) | – | –
C/C(=N\NC(=O)c1ccoc1C)c1ccccc1O | 38.5% (inactive) | 36.8% (inactive) | 80.7% (active) | 77.3% (active) | 63% (active) | – | –
O=C(Nc1ccccc1F)c1ccc2c(c1)OCO2 | 72% (active) | 66.7% (active) | 90.9% (active) | 89.4% (active) | 69.1% (active) | – | –
COc1cccc(C(=O)c2cc3ccc(O)cc3oc2=O)c1 | 98.7% (active) | 100% (active) | 103% (active) | 98.7% (active) | 98% (active) | – | –

— PubChem BioAssay
